Data taken from paper PMC7862700, “An all-to-all approach to the identification of sequence-specific readers for epigenetic DNA modifications on cytosine”.

How the values were obtained:
Assay in all cases: DAPPL (digital affinity profiling via proximity ligation, sequencing); 10 mM Tris-HCl pH 7.5, 50 mM NaCl, 1 mM DTT, 4% glycerol, room temperature, 30 min; GST-TFs on glutathione beads, 16-mer random dsDNA library, 0.1% formaldehyde crosslink after washing; high values mean tight binding
Settings in all cases: protein: recombinant; tags: N-terminal GST; dsDNA, one strand shown
[1] = molecular target: T1, FLI1 (Homo sapiens, UniProt Q01543 1-452)
T1 sequence: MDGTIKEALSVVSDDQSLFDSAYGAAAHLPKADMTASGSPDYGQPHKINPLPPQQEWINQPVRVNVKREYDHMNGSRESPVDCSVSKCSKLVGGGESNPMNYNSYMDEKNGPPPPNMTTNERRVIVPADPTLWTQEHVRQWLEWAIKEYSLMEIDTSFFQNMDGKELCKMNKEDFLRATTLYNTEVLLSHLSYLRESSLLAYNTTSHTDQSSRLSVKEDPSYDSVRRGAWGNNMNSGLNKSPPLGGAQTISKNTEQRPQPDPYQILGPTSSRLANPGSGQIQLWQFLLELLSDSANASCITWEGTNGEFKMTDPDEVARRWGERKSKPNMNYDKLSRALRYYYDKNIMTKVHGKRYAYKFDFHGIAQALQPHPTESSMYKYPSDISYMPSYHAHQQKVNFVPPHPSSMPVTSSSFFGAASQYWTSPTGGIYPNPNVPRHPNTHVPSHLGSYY
How it was run: (§1)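 After expression in yeast as GST fusions, human transcription factors were bound to glutathione beads, DNA-barcoded and mixed with a tag-only sample. The pools were incubated with 200 nmole of a 16-mer random double-stranded DNA library in Tris/NaCl/DTT/glycerol buffer (30 min, room temperature), washed and crosslinked with 0.1% formaldehyde. Proximity ligation with BsaI/T4 ligase ran for 1 h at 37 °C, before PCR amplification and sequencing on an Illumina NextSeq500. Binding signal is a hexamer's read frequency for a factor divided by its frequency for the tag-only sample.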

[2] = molecular target: T2, ELK1 (Homo sapiens, UniProt P19419 1-428)
T2 sequence: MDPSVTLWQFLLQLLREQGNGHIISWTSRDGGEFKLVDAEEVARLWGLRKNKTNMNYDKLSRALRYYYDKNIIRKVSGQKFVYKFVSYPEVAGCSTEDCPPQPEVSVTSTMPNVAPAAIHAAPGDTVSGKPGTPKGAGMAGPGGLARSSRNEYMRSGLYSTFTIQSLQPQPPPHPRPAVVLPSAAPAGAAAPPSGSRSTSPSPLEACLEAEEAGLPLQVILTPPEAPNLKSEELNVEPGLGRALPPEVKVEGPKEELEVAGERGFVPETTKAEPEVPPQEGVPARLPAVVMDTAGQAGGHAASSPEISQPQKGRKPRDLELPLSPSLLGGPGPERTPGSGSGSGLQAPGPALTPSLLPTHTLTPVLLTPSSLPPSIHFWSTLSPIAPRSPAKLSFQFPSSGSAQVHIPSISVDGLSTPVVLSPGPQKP
How it was run: as §1

[3] = molecular target: T3, GABPA (Homo sapiens, UniProt Q06546 1-454)
T3 sequence: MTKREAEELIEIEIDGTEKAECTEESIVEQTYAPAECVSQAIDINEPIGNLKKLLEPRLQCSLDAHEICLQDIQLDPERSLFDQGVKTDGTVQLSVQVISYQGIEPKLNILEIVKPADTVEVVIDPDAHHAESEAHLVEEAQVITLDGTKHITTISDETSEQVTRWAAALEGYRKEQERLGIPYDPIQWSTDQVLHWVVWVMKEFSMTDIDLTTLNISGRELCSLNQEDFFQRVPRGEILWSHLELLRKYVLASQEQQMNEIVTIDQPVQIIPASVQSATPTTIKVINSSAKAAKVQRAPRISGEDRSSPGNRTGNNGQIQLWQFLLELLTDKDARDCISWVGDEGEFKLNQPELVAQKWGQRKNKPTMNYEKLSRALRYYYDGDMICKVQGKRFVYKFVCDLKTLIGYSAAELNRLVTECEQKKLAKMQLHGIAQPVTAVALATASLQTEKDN
How it was run: as §1

[4] = molecular target: T4, ERG (Homo sapiens, UniProt P11308 1-479)
T4 sequence: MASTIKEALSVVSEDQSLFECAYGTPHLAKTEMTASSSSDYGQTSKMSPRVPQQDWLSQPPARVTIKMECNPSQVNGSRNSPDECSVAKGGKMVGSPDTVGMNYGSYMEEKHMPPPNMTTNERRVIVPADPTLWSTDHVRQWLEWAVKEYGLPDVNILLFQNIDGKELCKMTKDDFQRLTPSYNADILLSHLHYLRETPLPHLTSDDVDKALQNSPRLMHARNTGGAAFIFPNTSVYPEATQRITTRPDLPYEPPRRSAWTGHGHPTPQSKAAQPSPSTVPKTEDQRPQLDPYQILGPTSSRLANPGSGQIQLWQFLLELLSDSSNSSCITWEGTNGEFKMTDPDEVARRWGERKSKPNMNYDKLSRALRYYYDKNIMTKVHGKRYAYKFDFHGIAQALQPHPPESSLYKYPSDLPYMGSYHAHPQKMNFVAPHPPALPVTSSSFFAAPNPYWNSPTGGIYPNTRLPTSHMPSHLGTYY
How it was run: as §1

[5] = molecular target: ELF1 (Homo sapiens, UniProt P32519 1-619)
How it was run: as §1

[6] = molecular target: T5, EHF (Homo sapiens, UniProt Q9NZC4 1-300)
T5 sequence: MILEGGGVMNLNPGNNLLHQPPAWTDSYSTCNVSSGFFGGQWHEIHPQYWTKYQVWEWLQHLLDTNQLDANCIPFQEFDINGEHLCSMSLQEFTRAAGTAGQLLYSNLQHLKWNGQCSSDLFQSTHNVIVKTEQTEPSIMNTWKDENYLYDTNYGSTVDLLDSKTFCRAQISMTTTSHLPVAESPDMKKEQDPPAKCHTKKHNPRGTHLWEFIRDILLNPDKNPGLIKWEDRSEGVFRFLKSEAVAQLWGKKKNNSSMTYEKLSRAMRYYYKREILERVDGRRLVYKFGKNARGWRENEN
How it was run: as §1

[7] = molecular target: SPI1 (Homo sapiens, UniProt P17947 1-270)
How it was run: as §1

[8] = molecular target: SPIB (Homo sapiens, UniProt Q01892 1-262)
How it was run: as §1

[9] = molecular target: T6, ELK3 (Homo sapiens, UniProt P41970 1-407)
T6 sequence: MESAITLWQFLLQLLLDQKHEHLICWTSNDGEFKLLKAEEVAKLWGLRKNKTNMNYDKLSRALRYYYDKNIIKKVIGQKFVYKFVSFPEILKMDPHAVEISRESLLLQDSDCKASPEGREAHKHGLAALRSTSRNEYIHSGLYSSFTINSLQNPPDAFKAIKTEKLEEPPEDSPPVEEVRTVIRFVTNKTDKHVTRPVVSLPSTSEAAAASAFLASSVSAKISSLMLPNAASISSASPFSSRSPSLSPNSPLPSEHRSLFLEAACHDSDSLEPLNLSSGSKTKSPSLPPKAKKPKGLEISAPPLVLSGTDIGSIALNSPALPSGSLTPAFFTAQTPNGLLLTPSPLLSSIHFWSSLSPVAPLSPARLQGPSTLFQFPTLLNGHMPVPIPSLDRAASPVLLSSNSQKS
How it was run: as §1

Chain of ELF1 (P32519 whole entry): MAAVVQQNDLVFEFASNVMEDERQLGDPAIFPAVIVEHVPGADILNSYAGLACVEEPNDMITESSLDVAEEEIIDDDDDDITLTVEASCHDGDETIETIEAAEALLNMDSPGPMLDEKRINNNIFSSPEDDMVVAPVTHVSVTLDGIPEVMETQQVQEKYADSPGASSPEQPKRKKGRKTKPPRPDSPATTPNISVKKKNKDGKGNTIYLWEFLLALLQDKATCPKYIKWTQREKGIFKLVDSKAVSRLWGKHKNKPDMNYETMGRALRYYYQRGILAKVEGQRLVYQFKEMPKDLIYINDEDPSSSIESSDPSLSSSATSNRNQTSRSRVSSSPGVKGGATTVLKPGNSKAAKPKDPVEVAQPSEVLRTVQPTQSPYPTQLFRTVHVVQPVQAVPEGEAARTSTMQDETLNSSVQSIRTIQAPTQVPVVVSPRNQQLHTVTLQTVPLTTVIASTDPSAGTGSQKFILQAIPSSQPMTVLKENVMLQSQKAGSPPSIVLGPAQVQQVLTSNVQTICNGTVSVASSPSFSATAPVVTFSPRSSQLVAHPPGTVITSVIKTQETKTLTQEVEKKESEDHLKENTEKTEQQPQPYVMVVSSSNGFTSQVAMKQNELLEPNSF
Chain of SPIB (Q01892 whole entry): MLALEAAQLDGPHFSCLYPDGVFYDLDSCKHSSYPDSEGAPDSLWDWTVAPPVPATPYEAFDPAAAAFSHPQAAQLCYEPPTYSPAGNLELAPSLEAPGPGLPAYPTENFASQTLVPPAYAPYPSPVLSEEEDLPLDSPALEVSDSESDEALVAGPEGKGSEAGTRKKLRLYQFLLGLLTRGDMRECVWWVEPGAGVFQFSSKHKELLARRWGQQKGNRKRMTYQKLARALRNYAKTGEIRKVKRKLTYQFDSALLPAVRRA

Sequence	binding signal [1]	binding signal [2]	binding signal [3]	binding signal [4]	binding signal [5]	binding signal [6]	binding signal [7]	binding signal [8]	binding signal [9]
CTGCAC	1.2 fold enrichment (6-mer frequency, TF over GST control)	1.29 fold enrichment (6-mer frequency, TF over GST control)	1.12 fold enrichment (6-mer frequency, TF over GST control)	1.13 fold enrichment (6-mer frequency, TF over GST control)	1.21 fold enrichment (6-mer frequency, TF over GST control)	1.3 fold enrichment (6-mer frequency, TF over GST control)	1.19 fold enrichment (6-mer frequency, TF over GST control)	1.15 fold enrichment (6-mer frequency, TF over GST control)	1.12 fold enrichment (6-mer frequency, TF over GST control)
AACCAT	1.14 fold enrichment (6-mer frequency, TF over GST control)	1.17 fold enrichment (6-mer frequency, TF over GST control)	1.16 fold enrichment (6-mer frequency, TF over GST control)	1.2 fold enrichment (6-mer frequency, TF over GST control)	1.18 fold enrichment (6-mer frequency, TF over GST control)	1.22 fold enrichment (6-mer frequency, TF over GST control)	1.12 fold enrichment (6-mer frequency, TF over GST control)	1.12 fold enrichment (6-mer frequency, TF over GST control)	1.28 fold enrichment (6-mer frequency, TF over GST control)
ACCTGA	1.06 fold enrichment (6-mer frequency, TF over GST control)	1.12 fold enrichment (6-mer frequency, TF over GST control)	1.03 fold enrichment (6-mer frequency, TF over GST control)	1.12 fold enrichment (6-mer frequency, TF over GST control)	1.14 fold enrichment (6-mer frequency, TF over GST control)	1.09 fold enrichment (6-mer frequency, TF over GST control)	1.01 fold enrichment (6-mer frequency, TF over GST control)	1.1 fold enrichment (6-mer frequency, TF over GST control)	1.07 fold enrichment (6-mer frequency, TF over GST control)
CGACCA	1.2 fold enrichment (6-mer frequency, TF over GST control)	1.27 fold enrichment (6-mer frequency, TF over GST control)	1.23 fold enrichment (6-mer frequency, TF over GST control)	1.15 fold enrichment (6-mer frequency, TF over GST control)	1.31 fold enrichment (6-mer frequency, TF over GST control)	1.28 fold enrichment (6-mer frequency, TF over GST control)	1.24 fold enrichment (6-mer frequency, TF over GST control)	1.16 fold enrichment (6-mer frequency, TF over GST control)	1.37 fold enrichment (6-mer frequency, TF over GST control)
CCCATC	1.19 fold enrichment (6-mer frequency, TF over GST control)	1.18 fold enrichment (6-mer frequency, TF over GST control)	1.17 fold enrichment (6-mer frequency, TF over GST control)	1.11 fold enrichment (6-mer frequency, TF over GST control)	1.12 fold enrichment (6-mer frequency, TF over GST control)	1.17 fold enrichment (6-mer frequency, TF over GST control)	1.11 fold enrichment (6-mer frequency, TF over GST control)	1.18 fold enrichment (6-mer frequency, TF over GST control)	1.21 fold enrichment (6-mer frequency, TF over GST control)
TTATCA	1.16 fold enrichment (6-mer frequency, TF over GST control)	1.15 fold enrichment (6-mer frequency, TF over GST control)	1.05 fold enrichment (6-mer frequency, TF over GST control)	1.06 fold enrichment (6-mer frequency, TF over GST control)	1.15 fold enrichment (6-mer frequency, TF over GST control)	1.02 fold enrichment (6-mer frequency, TF over GST control)	1.09 fold enrichment (6-mer frequency, TF over GST control)	1.1 fold enrichment (6-mer frequency, TF over GST control)	1.17 fold enrichment (6-mer frequency, TF over GST control)
AAATAG	1.18 fold enrichment (6-mer frequency, TF over GST control)	1.1 fold enrichment (6-mer frequency, TF over GST control)	1.12 fold enrichment (6-mer frequency, TF over GST control)	1.22 fold enrichment (6-mer frequency, TF over GST control)	1.08 fold enrichment (6-mer frequency, TF over GST control)	1.19 fold enrichment (6-mer frequency, TF over GST control)	1.22 fold enrichment (6-mer frequency, TF over GST control)	1.15 fold enrichment (6-mer frequency, TF over GST control)	1.08 fold enrichment (6-mer frequency, TF over GST control)
CCCTCT	1.31 fold enrichment (6-mer frequency, TF over GST control)	1.43 fold enrichment (6-mer frequency, TF over GST control)	1.37 fold enrichment (6-mer frequency, TF over GST control)	1.25 fold enrichment (6-mer frequency, TF over GST control)	1.28 fold enrichment (6-mer frequency, TF over GST control)	1.3 fold enrichment (6-mer frequency, TF over GST control)	1.28 fold enrichment (6-mer frequency, TF over GST control)	1.56 fold enrichment (6-mer frequency, TF over GST control)	1.51 fold enrichment (6-mer frequency, TF over GST control)
